In all, about 360,000 compounds went through this assay and about 1,200 (0.33%) were called active. Many of the other results were omitted from the sample, so actives are more common in it than they were. A number with no mark means an inactive call. No stated cut-off is given here; in the data, active means inhibition above about 37%; inactive means the rest.

The text below walks through data of PubChem BioAssay AID602429 (Sanford-Burnham Center for Chemical Genomics, 2012).

The target in the test is Small ubiquitin-related modifier 1 (Homo sapiens) (UniProt P63165). In words: SUMO1 binding to interaction partners, disruption – biochemical, uHTS, primary screen (AID 602429). The settings on record: SUMO1 binding to a labelled peptide, TR-FRET, 1 h; at 20 µM; stronger effect = higher value. Background: TR-FRET usually uses a lanthanide donor and a delayed reading to cut background.
Small ubiquitin-related modifier 1 (Homo sapiens), sequence (P63165 whole entry, looked up): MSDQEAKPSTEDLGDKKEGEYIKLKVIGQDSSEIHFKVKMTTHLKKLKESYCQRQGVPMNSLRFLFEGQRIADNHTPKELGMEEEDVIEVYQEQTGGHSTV
Take `O=C(COC(=O)c1cccc(Cl)c1)Nc1ccc2[nH]c(=O)[nH]c2c1`: the inhibition – broadly, the drop in the measured response relative to a control, in per cent – is 3.54%.

In the case of `O=C(Nc1ccccc1C(=O)NCCCn1ccnc1)c1ccc(Cl)cc1Cl`, the inhibition was -2.3%.

In the case of `CCCOC1CCCN(Cc2cn(C)nc2-c2ccccc2F)C1` (stereo unspecified), the inhibition was 5.15%.

As for `Cn1c(N)c(C(=O)COC(=O)/C=C/c2ccc(OC(F)F)cc2)c(=O)n(C)c1=O`, the inhibition is -2.46%.

In the case of `CC1(C)OC(=O)N2CCc3ccccc3C21C` (stereo unspecified), the inhibition is 3.74%.

Regarding `COc1cccc(NC(=O)COc2cccnc2[N+](=O)[O-])c1`, the inhibition is -32.4%.

With `CC(=O)c1c(C)[nH]c(C(=O)COC(=O)c2cccc(S(=O)(=O)N(C)c3ccccc3)c2)c1C`, the inhibition is 0.686%.

Take `COc1ccc(S(=O)(=O)N2CCOCC2)c(C)c1C`: the inhibition is 0.744%.

Take `CC(=O)c1c(OCC(=O)N(C)C2CCCCC2)ccc2c(C)cc(=O)oc12`: the inhibition was 0.393%.

Regarding `COCCNC(=O)Cn1cc2c(n1)CCCCC2`, the inhibition is 42.7% (active).

Regarding `Cc1cc(C)c(-c2csc(NC(=O)CCCc3nc4ccccc4c(=O)[nH]3)n2)c(C)c1`, the inhibition was 0.192%.

For the compound `O=C(Nc1ccccc1)c1ccccc1Br`, the inhibition is 41.9% (active).

Take `CCC(C)N1C(=O)S/C(=C/c2ccc(Sc3nc4ccccc4[nH]3)o2)C1=O` (stereo unspecified): the inhibition was -5.85%.

Regarding `CCN1CCCC1CNC(=O)c1ccc2c(c1)NC(=O)/C(=C\c1ccccc1F)S2` (stereo unspecified), the inhibition was -60.4%.

Take `C=CC1=C(C(=O)O)N2C(=O)[C@@H](NC(=O)/C(=N/OCC(=O)O)c3csc(N)n3)[C@H]2SC1`: the inhibition was 121% (active).

Regarding `NC(=S)NN=C1CCCC(C(F)(F)F)C1` (stereo unspecified), the inhibition is -4.43%.

In the case of `CC1CCN(C(=O)COC(=O)c2cc(=O)[nH]c3ccccc23)CC1`, the inhibition was -34.7%.

With `O=C(Nc1ccccc1)c1ccccc1NC(=O)C(F)(F)F`, the inhibition was -1.22%.

On to `COc1cc(NC(=O)c2ccc(CNc3c(N4CCCC4)c(=O)c3=O)cc2)cc(OC)c1OC`, for which the inhibition is 48.9% (active).

`Cc1noc(C)c1-c1nc(CSc2ccc(Cl)cc2)no1`: the inhibition was 1.71%.

`CCCCNC(=O)Nc1c(C)cc(SC#N)cc1C`: the inhibition was -6.49%.

Regarding `O=C(c1cc(-c2ccco2)nc2ccccc12)N(Cc1nnc(-c2ccc(Cl)cc2)o1)C1CC1`, the inhibition is 5.63%.

On to `CCn1ncc(Br)c1C(=O)Nc1cc(C)ccc1F`, for which the inhibition was 1.78%.

Regarding `CCC(C(=O)N1CCOCC1)n1c(C(=O)OC)cc2occc21` (stereo unspecified), the inhibition is 0.0718%.

In the case of `COc1cccc2c1C(=O)c1c(O)c3c(c(O)c1C2=O)CC(O)(C(C)=NNC(=O)c1ccc(Cl)c(Cl)c1)CC3OC1CC(N)C(O)C(C)O1` (stereo unspecified), the inhibition was 111% (active).

As to `O=c1c2cc([N+](=O)[O-])ccc2nc2n1CCC2`, the inhibition is -38.3%.

Consider `CCCc1nc(-c2cc3cc(C)ccc3[nH]c2=O)no1`, for which the inhibition is -3.17%.

Consider `O=C(CNC(=O)[C@@H]1Cc2ccccc2CN1)NC1CCCCC1`, for which the inhibition is 3.02%.

Turning to `CCC(CC)c1nnc(NC(=O)C2CCN(C(=O)c3ccco3)CC2)s1`, the inhibition was 0.246%.

On to `Cc1nc(-c2ccccc2)sc1-c1nnc(C2CC2)o1`, for which the inhibition is -25.8%.

Regarding `CCOC(=O)c1c(-c2cccc(N)c2)cn2ccccc12`, the inhibition was -5.65%.

As for `O=C(Nc1ccccc1Cc1ccccc1)c1ccc2c(c1)SC1=NS(=O)(=O)CCN12`, the inhibition is 28.2%.

As for `COc1ccc(NC(=O)CSc2nnnn2-c2cccc(OC)c2)cc1`, the inhibition is -3.25%.

For `Cc1cc(C)c2nc(NC(=O)C3CCCO3)sc2c1` (stereo unspecified), the inhibition is -1.66%.

Consider `COCCOC(=O)c1c(C)oc2cc(Br)c(OCC(N)=O)cc12`, for which the inhibition is -1.35%.

For the compound `COc1ccc(-c2nnc(SC(C)C(=O)NC3CC3)o2)cc1` (stereo unspecified), the inhibition was 1.98%.

Consider `CCN(CC)CCCNC(=O)c1cn(C)c2ccc(S(=O)(=O)N(C)C3CCCCC3)cc2c1=O`, for which the inhibition was 5.63%.

As to `Cc1nc([N+](=O)[O-])c(NCCCO)n1Cc1ccccc1`, the inhibition was -1.9%.

On to `O=S1(=O)CCO[C@H]2Cc3ccccc3[C@H]2N1Cc1ccccc1`, for which the inhibition is -0.696%.

`O=C(Nc1ccc(N2CCN(C(=O)c3cccs3)CC2)cc1)c1cccnc1Cl`: the inhibition is -1.91%.

Take `O=C(Nc1ccc(C2CC2(Cl)Cl)cc1)c1cccc([N+](=O)[O-])c1` (stereo unspecified): the inhibition was -19.7%.

As for `O=C(NCCCN1CCOCC1)c1ccccc1NS(=O)(=O)c1ccc(F)cc1`, the inhibition is 2.97%.

As for `O=C(c1ccc2c(c1)OCCO2)C1CCN(S(=O)(=O)c2cccc(F)c2)CC1`, the inhibition was -0.625%.

Turning to `COc1ccccc1CNC(=O)Cn1cc2c(n1)CCCC2`, the inhibition is -1.54%.

As to `O=C(COc1ccc([N+](=O)[O-])cc1Cl)Nc1ccc2[nH]c(=O)[nH]c2c1`, the inhibition is -14.3%.

With `CCCn1c(N)c(C(=O)CSc2nnc3n2CCCCC3)c(=O)[nH]c1=O`, the inhibition was 8.44%.

On to `O=C(CCN1C(=O)c2ccncc2C1=O)Nc1ccc2c(c1)OCCO2`, for which the inhibition was -14.5%.

`Cc1cc(C)cc(OCC(=O)Nc2cc(NC(=O)COc3cc(C)cc(C)c3)cc(C(=O)O)c2)c1`: the inhibition was 13.4%.

For the compound `Cc1cc2cc3n(c2nn1)N=C(Cl)CC3`, the inhibition is -9.97%.

Regarding `O=C(CCl)N(Cc1cccc([N+](=O)[O-])c1)c1cccc(Cl)c1`, the inhibition was -8.32%.

As to `O=C(COc1coc(CN2CCN(c3ccccc3)CC2)cc1=O)Nc1ccccc1F`, the inhibition was 0.279%.

As to `N#CC1(NC(=O)COC(=O)CSc2ccc(F)cc2)CCCCC1`, the inhibition is 1.24%.

For `CCN1CCCC1CNC(=O)c1cc2c(=O)n(C)c3ccccc3c2n1C` (stereo unspecified), the inhibition is 46.4% (active).

As to `COc1ccc(C(=O)Nc2cc(C)c(NC(=O)c3ccccc3OC)cn2)cc1`, the inhibition is 40% (active).

Take `C=CC(=O)Nc1ccc(Nc2ccnc(Nc3ccc(N4CCN(C)CC4)cc3)n2)cc1`: the inhibition was 88.3% (active).

Regarding `CCOc1ccc(N(CC(=O)NCC2CCCO2)S(=O)(=O)c2ccc(C)cc2)cc1` (stereo unspecified), the inhibition was 6.75%.

Regarding `C=Cc1ccc(C(=O)N2CCCC(CCC(=O)N3CCN(c4ccccn4)CC3)C2)cc1` (stereo unspecified), the inhibition was 58.2% (active).

`COc1ccc(CC(=O)Nc2ccc(-c3nnc(-c4ccc(C)cc4)o3)cc2)cc1`: the inhibition was 52% (active).

For the compound `O=S(=O)(c1ccccc1)N1CN(Cc2ccc(F)cc2)c2nc3ccccc3nc21`, the inhibition is -3.38%.

For the compound `CCCCc1nc(SCC(=O)Nc2nnc(C(C)C)s2)n[nH]1`, the inhibition was 4.69%.

Turning to `CC1(C)CC(=O)C(C=NCc2cccnc2)=C(O)C1`, the inhibition is -0.212%.

Turning to `COc1ccc2c(C)c(CCC(=O)NC3CC3)c(=O)oc2c1C`, the inhibition was 1.06%.

Take `CC(=O)O[C@H]1CC[C@@]2(C)[C@@H](CC[C@@H]3[C@@H]2CC[C@]2(C)[C@@H](C(C)(C)O)C[C@@H]32)C1`: the inhibition is 1.55%.

Take `O=c1ccc2c(-c3ccccc3S(=O)(=O)O)c3ccc(O)c(O)c3oc-2c1O`: the inhibition is 48.2% (active).

In the case of `COc1ccccc1NC(=O)C1=C(C)Nc2nnnn2C1c1cccc(Br)c1` (stereo unspecified), the inhibition was 43.5% (active).

On to `COC(=O)c1cccc(NC(=O)CN2CCC(NC(=O)c3cc(OC)c(OC)c(OC)c3)CC2)c1`, for which the inhibition was 4.74%.

Regarding `Cc1ccc(CCN2CC(C(=O)O)CC2=O)cc1` (stereo unspecified), the inhibition is 0.0169%.

`CN1C(=O)c2ccccc2C(C(=O)NCCCN2CCCC2)C1c1c[nH]c2ccccc12` (stereo unspecified): the inhibition was 3%.

On to `COc1cc(CCN=Cc2ccccc2O)c([N+](=O)[O-])cc1OC`, for which the inhibition was -13%.

As for `CCN1CCCC1CNC(=O)Cn1cnc2ccc(S(=O)(=O)N3CCC(C)CC3)cc2c1=O` (stereo unspecified), the inhibition was -2.59%.

Turning to `CCOc1cccc2c1OC1(CCCCC1)N1N=C(c3cccnc3)CC21` (stereo unspecified), the inhibition was -1.86%.

As for `O=C(Cn1c(=O)n(Cc2ccco2)c(=O)c2ccccc21)NCC1CCCO1` (stereo unspecified), the inhibition was 4.85%.

Turning to `COc1ccc(NC(=O)CN(C)C(=O)c2cc(C3CC3)nn2-c2ccccc2)cc1`, the inhibition was -1.85%.

On to `CC/C=C/C(=O)N1CC2(CC(c3cccc(NC(=O)CC)c3)=NO2)C[C@H]1C(N)=O` (stereo partly specified), for which the inhibition was 0.0237%.

In the case of `COCCNC(=S)Nc1cc(S(=O)(=O)N2CCOCC2)ccc1N1CCCCC1`, the inhibition was 1.91%.

For `CCOC(=O)Cn1nnnc1C`, the inhibition was 4.96%.

`CCCc1cc(=S)n2c([nH]c3ccccc32)c1C#N`: the inhibition is 45.4% (active).

For `C=CCCC(=O)Nc1nc(C)c(-c2csc(Nc3ccc(Cl)cc3)n2)s1`, the inhibition was 1.48%.

In the case of `O=C(O)C(c1ccccc1)N1C(=O)/C(=C\c2ccc(-c3cccc(Cl)c3)o2)SC1=S` (stereo unspecified), the inhibition is 75.9% (active).

Consider `CCOc1ccc(-c2nc(N)ncc2-c2ccccc2OC)c(O)c1`, for which the inhibition was 39.4% (active).

On to `COc1ccccc1CC(NC(C)=O)C(=O)NC1CCN(C(=O)Nc2ccccc2Cl)CC1` (stereo unspecified), for which the inhibition was 0.952%.

With `COc1nc(Oc2ccc(=O)n(C)n2)nc(N(C)C)n1`, the inhibition is -2.1%.

As for `O=[N+]([O-])c1cc(Cl)cc(/C=N/NC(=S)Nc2cc(S(=O)(=O)N3CCOCC3)ccc2Cl)c1O`, the inhibition is 36.3% (active).

Take `CCc1nn(CC(=O)N2CCN(c3cc(C)ccc3C)CC2)c(=O)c2cc3occc3n12`: the inhibition was 2.09%.

For the compound `ONC(=Nc1ccccc1)c1ccccc1Cl`, the inhibition is 0.653%.

Regarding `CCCCN(C)CCNC(=O)C1CCCN(S(=O)(=O)c2cccc3nsnc23)C1` (stereo unspecified), the inhibition was -32.8%.

Regarding `COc1ccc2[nH]c(=O)c(-c3noc(-c4ccc(F)cc4)n3)cc2c1`, the inhibition was 64% (active).

As to `C=C(C)C(=O)Nc1cccc(C2=NOC3(C2)C[C@H](C(N)=O)N(C(=O)C(c2ccccc2)c2ccccc2)C3)c1` (stereo partly specified), the inhibition is 61.6% (active).

With `CCOc1cc(-c2conc2N)cc(OCC)c1OCC`, the inhibition was 1.02%.

Take `Cc1ccc(NC(=S)NC(NC(=O)Cc2cccc3ccccc23)C(Cl)(Cl)Cl)cc1` (stereo unspecified): the inhibition is 0.772%.

On to `COc1cccc(NC(=O)C(Sc2nc3ccccc3c(=O)n2CC(C)C)c2ccccc2)c1` (stereo unspecified), for which the inhibition is 1.55%.
